According to the supplement of paper PMC11732987, “Enantioselective OTUD7B fragment discovery through chemoproteomics screening and high-throughput optimisation” (Communications Chemistry, 2025):

Columns and labels:
Test in all cases: log2 ratio of Biotin-Ahx-Ub-VS probe labelling (fragment/DMSO); higher = less target engagement (more negative = stronger competition), active = hit call of the paper (q ≤ 0.05, log2 ratio ≤ -1)
Conditions in all cases: compound concentration: 200 uM; treatment time: 3 h
OTUD6B = biological target: T1, OTUD6B (UniProt Q8N6M0)
T1 sequence (whole entry): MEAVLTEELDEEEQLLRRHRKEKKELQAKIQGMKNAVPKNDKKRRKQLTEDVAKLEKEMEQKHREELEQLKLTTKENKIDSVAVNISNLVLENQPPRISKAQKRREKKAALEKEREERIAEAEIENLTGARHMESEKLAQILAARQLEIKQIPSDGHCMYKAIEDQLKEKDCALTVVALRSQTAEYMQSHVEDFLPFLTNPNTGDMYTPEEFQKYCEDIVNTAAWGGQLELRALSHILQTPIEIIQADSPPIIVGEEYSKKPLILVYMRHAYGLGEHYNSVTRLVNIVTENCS
How it was run: (§1)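 Using Biotin-Ahx-Ub-VS at 0.5 µM final for 1 h, DUBs were labelled in HEK293T lysate (495 µg per sample) that had first been treated in triplicate with fragment at 200 µM or vehicle for 3 h. NeutrAvidin enrichment, LysC and trypsin digestion and diaPASEF LC-MS/MS followed. Spectronaut label-free quantities were global-median-normalised. Values are average log2 fragment/vehicle ratios by unpaired t-test, using proteins with ≥2 unique peptides.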

OTUD7B = biological target: T2, OTUD7B (UniProt Q6GQQ9)
T2 sequence (whole entry): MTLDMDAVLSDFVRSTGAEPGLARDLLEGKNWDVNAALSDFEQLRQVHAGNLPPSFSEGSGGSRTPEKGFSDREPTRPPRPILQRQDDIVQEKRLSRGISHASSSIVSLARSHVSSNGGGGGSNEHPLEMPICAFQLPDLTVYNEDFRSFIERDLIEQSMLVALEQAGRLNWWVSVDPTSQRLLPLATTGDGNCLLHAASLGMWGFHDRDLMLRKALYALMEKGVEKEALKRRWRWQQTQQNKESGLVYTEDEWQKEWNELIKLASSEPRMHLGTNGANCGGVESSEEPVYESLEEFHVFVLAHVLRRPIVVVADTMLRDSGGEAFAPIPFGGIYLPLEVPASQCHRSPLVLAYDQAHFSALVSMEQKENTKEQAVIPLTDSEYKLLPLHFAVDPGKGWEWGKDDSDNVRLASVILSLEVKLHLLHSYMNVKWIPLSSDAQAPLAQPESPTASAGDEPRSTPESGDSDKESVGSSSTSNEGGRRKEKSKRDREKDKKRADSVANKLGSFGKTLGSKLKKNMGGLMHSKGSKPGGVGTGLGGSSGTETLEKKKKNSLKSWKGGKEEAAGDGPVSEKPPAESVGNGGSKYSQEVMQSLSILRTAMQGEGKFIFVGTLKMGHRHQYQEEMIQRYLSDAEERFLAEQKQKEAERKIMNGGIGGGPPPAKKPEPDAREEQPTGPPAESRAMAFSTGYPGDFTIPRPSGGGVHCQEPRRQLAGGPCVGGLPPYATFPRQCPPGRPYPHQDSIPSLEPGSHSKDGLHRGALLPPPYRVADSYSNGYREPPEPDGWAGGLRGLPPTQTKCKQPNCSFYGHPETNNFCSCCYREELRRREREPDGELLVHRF
How it was run: as §1

PRPF8 = PRPF8 (UniProt Q6P2Q9)
How it was run: as §1

PSMD7 = biological target: T3, PSMD7 (UniProt P51665)
T3 sequence (whole entry): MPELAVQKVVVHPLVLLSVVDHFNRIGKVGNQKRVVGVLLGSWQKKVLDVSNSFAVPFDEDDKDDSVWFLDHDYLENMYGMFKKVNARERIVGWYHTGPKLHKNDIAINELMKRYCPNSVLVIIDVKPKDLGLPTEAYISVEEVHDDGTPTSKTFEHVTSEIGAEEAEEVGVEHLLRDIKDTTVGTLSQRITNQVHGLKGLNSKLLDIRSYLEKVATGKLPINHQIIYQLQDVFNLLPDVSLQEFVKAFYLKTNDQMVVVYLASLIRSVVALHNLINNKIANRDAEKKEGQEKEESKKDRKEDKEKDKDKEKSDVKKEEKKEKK
How it was run: as §1

UCHL1 = UCHL1 (UniProt P09936)
UCHL1, sequence (P09936 whole entry, looked up): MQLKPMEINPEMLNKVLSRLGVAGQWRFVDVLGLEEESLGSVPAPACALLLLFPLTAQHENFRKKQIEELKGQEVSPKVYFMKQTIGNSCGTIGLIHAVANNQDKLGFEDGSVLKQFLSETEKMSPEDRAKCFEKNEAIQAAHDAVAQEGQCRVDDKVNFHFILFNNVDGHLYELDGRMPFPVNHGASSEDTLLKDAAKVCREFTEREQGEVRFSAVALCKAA
How it was run: as §1

UCHL3 = biological target: T4, UCHL3 (UniProt P15374)
T4 sequence (whole entry): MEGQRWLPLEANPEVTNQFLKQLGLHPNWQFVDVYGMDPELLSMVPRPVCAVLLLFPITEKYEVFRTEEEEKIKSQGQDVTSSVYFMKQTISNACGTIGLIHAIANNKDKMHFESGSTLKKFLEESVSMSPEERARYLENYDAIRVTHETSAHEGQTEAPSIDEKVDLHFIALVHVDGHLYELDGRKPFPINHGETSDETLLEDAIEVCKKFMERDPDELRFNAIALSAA
How it was run: as §1

UCHL5 = biological target: T5, UCHL5 (UniProt Q9Y5K5)
T5 sequence (whole entry): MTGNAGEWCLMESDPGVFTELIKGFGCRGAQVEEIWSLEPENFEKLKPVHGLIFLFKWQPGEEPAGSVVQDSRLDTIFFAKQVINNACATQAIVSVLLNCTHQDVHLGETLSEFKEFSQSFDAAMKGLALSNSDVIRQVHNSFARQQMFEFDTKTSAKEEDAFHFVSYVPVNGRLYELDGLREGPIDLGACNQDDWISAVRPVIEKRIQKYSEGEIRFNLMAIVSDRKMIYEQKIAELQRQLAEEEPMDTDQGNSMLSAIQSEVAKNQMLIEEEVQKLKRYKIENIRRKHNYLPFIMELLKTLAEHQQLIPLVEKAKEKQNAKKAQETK
How it was run: as §1

USP10 = USP10 (UniProt Q14694)
USP10, sequence (Q14694 whole entry): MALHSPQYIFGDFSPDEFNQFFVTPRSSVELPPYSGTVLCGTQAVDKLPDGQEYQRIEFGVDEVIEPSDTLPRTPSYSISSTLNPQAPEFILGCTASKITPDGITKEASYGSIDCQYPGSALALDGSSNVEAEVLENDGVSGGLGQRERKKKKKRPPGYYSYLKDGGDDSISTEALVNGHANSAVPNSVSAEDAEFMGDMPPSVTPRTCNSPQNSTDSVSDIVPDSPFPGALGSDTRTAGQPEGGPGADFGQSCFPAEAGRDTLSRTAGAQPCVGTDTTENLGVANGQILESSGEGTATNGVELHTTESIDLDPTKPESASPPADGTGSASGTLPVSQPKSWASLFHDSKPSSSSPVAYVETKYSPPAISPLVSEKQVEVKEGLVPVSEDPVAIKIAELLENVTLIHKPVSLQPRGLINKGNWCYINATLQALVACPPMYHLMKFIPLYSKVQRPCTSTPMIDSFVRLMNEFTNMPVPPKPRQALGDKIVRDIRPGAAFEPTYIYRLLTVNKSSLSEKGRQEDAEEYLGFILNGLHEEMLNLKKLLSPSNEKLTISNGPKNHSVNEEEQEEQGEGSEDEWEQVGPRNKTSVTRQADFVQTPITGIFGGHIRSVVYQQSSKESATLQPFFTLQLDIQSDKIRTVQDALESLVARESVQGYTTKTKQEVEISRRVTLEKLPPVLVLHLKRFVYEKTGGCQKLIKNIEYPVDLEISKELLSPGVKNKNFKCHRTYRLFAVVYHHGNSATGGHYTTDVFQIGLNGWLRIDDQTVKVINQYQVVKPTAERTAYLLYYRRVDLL
How it was run: as §1

USP15 = biological target: T6, USP15 (UniProt Q9Y4E8)
T6 sequence (whole entry): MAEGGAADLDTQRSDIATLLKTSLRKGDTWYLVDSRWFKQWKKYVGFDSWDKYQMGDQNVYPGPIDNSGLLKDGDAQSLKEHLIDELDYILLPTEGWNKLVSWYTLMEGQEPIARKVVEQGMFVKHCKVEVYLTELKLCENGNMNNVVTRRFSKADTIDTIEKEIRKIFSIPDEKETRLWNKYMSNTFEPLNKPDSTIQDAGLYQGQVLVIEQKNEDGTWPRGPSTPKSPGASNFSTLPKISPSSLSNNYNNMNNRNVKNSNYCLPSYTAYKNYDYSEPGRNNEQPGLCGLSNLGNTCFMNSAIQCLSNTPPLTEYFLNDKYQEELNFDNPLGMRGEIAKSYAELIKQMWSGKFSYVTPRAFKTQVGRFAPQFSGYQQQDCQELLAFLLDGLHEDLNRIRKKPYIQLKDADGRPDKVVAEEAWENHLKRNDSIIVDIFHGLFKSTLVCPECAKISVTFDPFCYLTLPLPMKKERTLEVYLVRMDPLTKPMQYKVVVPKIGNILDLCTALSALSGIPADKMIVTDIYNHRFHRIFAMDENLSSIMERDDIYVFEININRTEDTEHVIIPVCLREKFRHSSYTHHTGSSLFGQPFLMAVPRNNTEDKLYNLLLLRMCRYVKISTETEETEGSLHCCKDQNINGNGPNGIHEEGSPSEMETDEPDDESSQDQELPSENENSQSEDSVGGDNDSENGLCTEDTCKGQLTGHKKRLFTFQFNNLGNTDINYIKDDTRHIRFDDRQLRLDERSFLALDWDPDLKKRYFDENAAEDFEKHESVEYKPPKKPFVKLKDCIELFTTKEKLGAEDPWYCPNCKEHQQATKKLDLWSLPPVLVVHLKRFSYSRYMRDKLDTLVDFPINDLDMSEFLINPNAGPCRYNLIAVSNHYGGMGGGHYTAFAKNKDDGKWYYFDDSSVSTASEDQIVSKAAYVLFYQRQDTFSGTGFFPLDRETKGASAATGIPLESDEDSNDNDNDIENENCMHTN
How it was run: as §1

USP16 = USP16 (UniProt Q9Y5T5)
USP16, sequence (Q9Y5T5 whole entry, looked up): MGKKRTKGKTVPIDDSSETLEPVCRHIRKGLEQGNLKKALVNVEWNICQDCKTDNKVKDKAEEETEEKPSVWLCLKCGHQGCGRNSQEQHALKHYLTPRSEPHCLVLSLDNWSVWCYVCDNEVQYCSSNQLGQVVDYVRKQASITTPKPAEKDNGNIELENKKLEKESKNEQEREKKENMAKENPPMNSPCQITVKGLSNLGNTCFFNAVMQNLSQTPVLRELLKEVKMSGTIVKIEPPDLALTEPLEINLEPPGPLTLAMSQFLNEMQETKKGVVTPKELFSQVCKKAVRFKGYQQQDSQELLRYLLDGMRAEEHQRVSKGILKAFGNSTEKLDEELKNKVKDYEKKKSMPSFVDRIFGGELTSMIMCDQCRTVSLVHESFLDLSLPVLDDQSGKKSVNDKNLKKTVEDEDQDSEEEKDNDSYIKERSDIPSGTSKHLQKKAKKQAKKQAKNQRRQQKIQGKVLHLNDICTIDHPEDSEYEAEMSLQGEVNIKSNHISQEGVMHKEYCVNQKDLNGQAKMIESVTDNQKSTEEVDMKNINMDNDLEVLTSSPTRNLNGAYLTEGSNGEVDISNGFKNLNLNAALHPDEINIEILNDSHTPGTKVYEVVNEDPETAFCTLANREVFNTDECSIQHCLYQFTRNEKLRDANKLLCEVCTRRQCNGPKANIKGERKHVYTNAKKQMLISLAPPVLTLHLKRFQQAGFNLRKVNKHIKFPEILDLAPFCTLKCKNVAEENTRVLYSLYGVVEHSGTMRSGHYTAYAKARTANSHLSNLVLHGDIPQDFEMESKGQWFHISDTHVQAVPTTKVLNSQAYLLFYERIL
How it was run: as §1

Measured: log2 ratio of Biotin-Ahx-Ub-VS probe labelling

Cc1ccc(CC(NC(=O)CCl)c2ccccn2)cc1.Cl (stereo not given)
inactive: OTUD6B 0.0158 | OTUD7B -0.295 | PRPF8 0.0556 | PSMD7 -0.125 | UCHL1 -0.621 | UCHL3 0.459 | UCHL5 0.179 | USP10 -0.00276 | USP15 0.0178 | USP16 0.0921
